Screens: PubChem, The Scripps Research Institute Molecular Screening Center
In the library only some 2.3% were active in any assay of this set; here they are far more common.
M1 ag – human M1 muscarinic receptor agonism | 360,000 compounds, 0.33% hits | AID 588814 | activation, % at 3 µM | CHO-K1 hM1, Fluo-8 calcium fluorescence, agonist mode; 0% DMSO, 100% acetylcholine EC100 | P11229;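 active = activation above the run's mean compound activation plus 3 SD, cut at about 16% in these data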;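 note: peak over basal fluorescence ratio within a 140 s kinetic read after compound addition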
Target sequence (P11229 whole entry, looked up): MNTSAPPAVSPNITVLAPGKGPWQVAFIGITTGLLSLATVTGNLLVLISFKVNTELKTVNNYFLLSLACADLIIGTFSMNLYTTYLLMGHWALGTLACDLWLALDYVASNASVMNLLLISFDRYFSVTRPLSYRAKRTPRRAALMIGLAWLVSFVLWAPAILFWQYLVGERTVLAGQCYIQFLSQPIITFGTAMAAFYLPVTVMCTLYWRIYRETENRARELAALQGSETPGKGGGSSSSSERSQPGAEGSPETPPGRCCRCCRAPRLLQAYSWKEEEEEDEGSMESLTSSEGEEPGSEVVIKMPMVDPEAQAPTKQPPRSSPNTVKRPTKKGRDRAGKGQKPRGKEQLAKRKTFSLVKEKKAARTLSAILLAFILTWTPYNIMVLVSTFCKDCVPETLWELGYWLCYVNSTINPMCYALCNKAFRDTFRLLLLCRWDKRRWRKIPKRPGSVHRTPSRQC
CHRM1 PAM – human CHRM1 positive allosteric modulation. 360,000 compounds, 0.088% hits. P11229. activation, % at 3 µM. CHO-K1 hM1, Fluo-8 calcium fluorescence, ACh EC20; 0% = ACh EC20, 100% = maximal ACh; in the data active = activation above about 19%, passing the limit was not always enough
CHO-K1 Ca antag – nonselective inhibitor or artifact in parental CHO-K1 cells | 360,000 compounds, 0.6% hits | ATP-induced calcium, Fluo-8 fluorescence | inhibition, % at 3 µM;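 active = inhibition above a per-plate cutoff, the plate's mean sample inhibition plus 3 SD, cut at about 24% in these data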
CHO-K1 Ca PAM – nonselective activator or artifact in parental CHO-K1 calcium assay; ATP EC20, Fluo-8 calcium fluorescence; 0% at ATP EC20, 100% at ATP max; activation, % at 3 µM; 360,000 compounds, 0.02% hits; AID 602247;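 active = activation above the run cutoff, the mean activation of all test compounds plus 3 SD, cut at about 40% in these data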;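 note: peak over basal fluorescence ratio in a 140 s read after ATP addition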
CHRM1 antagonist – human CHRM1 antagonism; P11229; CHO-K1 hM1, Fluo-8 calcium fluorescence, ACh EC80 antagonist; inhibition, % at 3 µM; 360,000 compounds, 1.3% hits;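 active = percent inhibition above its own plate's cutoff, namely the mean of that plate's compound wells plus 3 SD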;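 note: peak over basal fluorescence ratio during 140 s after agonist addition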
CHO-K1 Ca ag – nonselective activator or artifact in parental CHO-K1 cells. 360,000 compounds, 0.48% hits. activation, % at 3 µM. Fluo-8 calcium fluorescence; scaled to maximal ATP response, vehicle zero; in the data active = activation above about 15%;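 note: untransfected CHO-K1 host cells lacking M1 receptor as counterscreen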
Large screens that a line does not name were inactive.

CCOC(=O)NC(=O)/C(C#N)=C/c1ccc(N(C)C)cc1	none
CNCCOc1ccccc1-c1ccccc1	none
C/C(=N\NC(=O)c1ccccc1)c1ccc(-n2ccnc2)cc1	CHO-K1 Ca antag 28
CCC(C)c1ccc(S(=O)(=O)N2CCN(C(=O)CN3C(=O)NC(C)(C4CC4)C3=O)CC2)cc1 (stereo unspecified)	none
Cc1ccccc1C(=NCCCN(C)C)c1ccccc1C	CHRM1 antagonist 77.2
CCOC(=O)C1CCN(Cc2ccc(N(C)C)cc2)CC1	CHO-K1 Ca antag 41.1
Cc1cc(C)c(-c2c(N)cc(Br)cc2Br)c(N)c1	none
CCOC(=O)N1CCN(C(=O)c2ccc(S(=O)(=O)Nc3ccc(C)cc3)cc2)CC1	CHRM1 antagonist 32
COc1ccccc1C(CNC(=O)c1cccc(S(=O)(=O)Nc2ccc(F)cc2)c1)N1CCCC1 (stereo unspecified)	CHRM1 antagonist 101
Cc1cc(C)n2c(NCc3ccccc3)c(-c3cc4ccccc4o3)nc2n1	none (no result: M1 ag, CHRM1 PAM, CHRM1 antagonist)
Cc1nc([N+](=O)[O-])c(SCC(N)=O)n1Cc1ccccc1	none
COc1ccc(C(C)=O)cc1CN1C(=O)C(C)ON=C1c1ccccn1 (stereo unspecified)	none
CC(CNC(=O)c1cc(COc2ccc3ncccc3c2)on1)c1ccccc1 (stereo unspecified)	CHRM1 antagonist 43.2, CHO-K1 Ca ag 17.2
CC(C)(C(N)=O)c1ccccc1	none
O=[N+]([O-])c1c(NCCCO)cc(Sc2nc3ccccc3s2)c2nonc12	CHRM1 antagonist 33.1
OC(CNCC(c1ccc(Cl)cc1Cl)c1c[nH]c2ccccc12)c1ccccc1 (stereo unspecified)	CHO-K1 Ca ag 16
CN(CC1CCCN(CCc2ccc(Cl)cc2)C1)C(=O)C(=O)c1ccco1 (stereo unspecified)	CHRM1 antagonist 44
CC(=O)N(CCc1ccccc1)c1ccc2c(c1)C1CC2CCN1C(=O)OCc1ccccc1 (stereo unspecified)	none
O=C(Nc1cccc(F)c1)C1CCN(S(=O)(=O)c2cccc3nonc23)CC1	CHO-K1 Ca ag 20
CC(C)OCCc1cccc[n+]1[O-]	none
CCOC(=O)C1CCCN(Cc2ccc(OCC)cc2)C1 (stereo unspecified)	M1 ag 30.9
Cc1ccc(C(C)NC(=S)NCc2ccc(F)cc2)cc1C (stereo unspecified)	none
CC(C)N=C1SC(CC(=O)Nc2ccccc2)C(=O)N1C(C)C (stereo unspecified)	CHRM1 antagonist 26.5
COc1ccc(S(=O)(=O)N2CCCC2C(=O)n2nc(C)cc2C)cc1 (stereo unspecified)	CHO-K1 Ca antag 30
N#Cc1cc([N+](=O)[O-])ccc1NC(=O)COC(=O)CN1C(=O)C2CCCCC2C1=O (stereo unspecified)	none
CC(=O)c1ccc(N2CCN(C(=O)c3cccs3)CC2)c(F)c1	none
O=C(COC(=O)C12CC3CC(CC(O)(C3)C1)C2)Nc1ccc(Cl)cc1F	none
OC(CNCCc1ccc(C(F)(F)F)cc1)COC(c1ccccc1)c1ccccc1 (stereo unspecified)	CHRM1 antagonist 76.2
C[C@@H](NC(=O)c1nc[nH]c1C(=O)OCc1ccccc1)c1ccccc1	none
O=C(Nc1cccc2[nH]c([C@H]3C[C@H](O)[C@@H](CO)O3)nc12)NC(c1ccccc1)c1ccccc1	none
COc1ccc(OC)c(NS(=O)(=O)c2cccc3cccnc23)c1	none
COc1ccc(C(=O)NC(=S)Nc2ccc(CN3CCCCC3)cc2)cc1Cl	CHRM1 antagonist 29.3
Cc1nn(C)c(C)c1CN(C)S(=O)(=O)c1ccc2ccccc2c1	CHO-K1 Ca antag 24.9, CHRM1 antagonist 23.9
COC(=O)[C@@H](NS(=O)(=O)c1cc(Br)ccc1Br)C(C)C	none
Cc1ccccc1Cc1c(C)nc2nc(SCC(=O)NCCCN3CCCCC3)nn2c1C	CHRM1 antagonist 50.8
Cc1ccccc1CN1CCN(CC2CC3C=CC2C3)CC1 (stereo unspecified)	CHRM1 antagonist 54
Cc1ccn2c(-c3csc(NCc4ccccc4)n3)c(C)nc2c1	CHO-K1 Ca antag 25
CN(Cc1ccccc1OCCO)CC1CCCN(CCc2ccc(Cl)cc2)C1 (stereo unspecified)	CHRM1 antagonist 51
CC(=O)Oc1ccc(Cn2c(C)c(C(=O)NC3CC3)sc2=O)cc1	none
COC(=O)c1ccc(C(=O)N(C)C2CCCN(Cc3ccccc3F)C2)cc1 (stereo unspecified)	none
